Measurements: PubChem BioAssay (NCATS)
Records with an inconclusive call do not appear. Calls of active or inactive are those of the source. The call rests on the fitted dose curve; in most records, active means well fitted inhibition curve with a large enough effect; inconclusive means small, poorly fitted or top-dose-only effect; inactive means flat fitted curve, though single readings scatter. Where a SMILES comes first, the peptide text is derived from it.

Assays:
[1] = tested on: CRL-7250; assay: Cytotoxic Profiling of Annotated Libraries Using Quantitative High-Throughput Screening (AID 1296008); details: Five cell lines viability, CellTiter-Glo ATP luminescence, 48-72 h; max response: stronger effect = lower value; on max response: on the % scale 0 is the no-effect control and ±100 the full control effect
Summary of the method: (§1)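 Cells exposed to compounds for 48 or 72 hr at 37 degrees Celsius. Viability read as ATP-coupled luminescence with CellTiter-Glo after 10 min at room temperature.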

[2] = tested on: HEK293; assay: as above; details: Five cell lines viability, CellTiter-Glo ATP luminescence, 48-72 h; max response: stronger effect = lower value
Summary of the method: as §1

[3] = tested on: HaCat; assay: as above; details: Five cell lines viability, CellTiter-Glo ATP luminescence, 48-72 h; max response: stronger effect = lower value
Summary of the method: as §1

[4] = tested on: KB-3-1; assay: as above; details: Five cell lines viability, CellTiter-Glo ATP luminescence, 48-72 h; max response: stronger effect = lower value
Summary of the method: as §1

[5] = tested on: NIH3T3; assay: as above; details: Five cell lines viability, CellTiter-Glo ATP luminescence, 48-72 h; max response: stronger effect = lower value
Summary of the method: as §1

[6] = tested on: HEK293T; assay: qHTS assay to identify novel small-molecules to repurpose for Merkel cell carcinoma treatment (AID 1296009); details: MCC and control cell lines, CellTiter-Glo viability, 72 h; at 44.8 µM (top of the series) unless noted
Summary of the method: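 CellTiter-Glo luminescence after 72 hr compound exposure at 37 degree celsius gave cell viability. Libraries NPC and MIPE were run as 8- and 11-point dose responses; RLUs normalized to DMSO (negative) and no-cell (cytotoxicity) controls.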

Measured: max response
Further: nearly all actives have a fitted effect of over 60% in size.

CC(C)=C1C[C@@]2(C)C(=CC1=O)CC[C@@H](O)[C@@H]2C
inactive: [1] -13.6% | [2] | [3] -1.2% | [4] 3.47% | [5] -19.7% | [6]

CC1=C2CC3C(CCC3(C)O)C(C)(O)CC2OC1=O (stereo unspecified)
inactive: [1] -2.15% | [2] | [3] 3.12% | [4] 6.46% | [5] -16.4% | [6]

CC(C)C1(O)NC(=O)C(CC2(O)c3ccccc3N3C(=O)C(C)(C)NC32)n2c1nc1ccccc1c2=O (stereo unspecified)
inactive: [1] | [2] | [3] -2.62% | [4] | [5] -5.54% | [6] inactive [at 17.4 µM]

CSCC1OC(n2cnc3c(N)ncnc32)C(O)C1O (stereo unspecified)
inactive: [1] | [2] | [3] 2.69% | [4] | [5] -0.346% | [6]

Cn1nccc1-c1ccccc1Oc1ccc(S(=O)(=O)Nc2nccs2)cc1C#N
inactive: [1] | [2] | [3] -17.4% | [4] 2.49% | [5] 0.589% | [6]

CC(=O)NC(Cc1ccccc1)C(=O)NC(C(=O)O)C(C)C (stereo not drawn) (Ac-Phe-Val-OH; configuration not given here)
inactive: [1] -0.555% | [2] | [3] -2.09% | [4] 4.23% | [5] 4.03% | [6]

C[C@@H]1CC[C@]2(C(=O)O)CC[C@]3(C)C(=CCC4[C@@]5(C)C[C@@H](O)[C@@H](O)C(C)(C)C5CC[C@]43C)C2[C@]1(C)O (stereo partly specified)
inactive: [1] -1.23% | [2] | [3] -10.3% | [4] 9.05% | [5] -8.5% | [6] inactive [at 17.4 µM]

COc1cccc(CNc2ccc(S(=O)(=O)Nc3nc4ccccc4s3)cc2)c1O
inactive: [1] 0.252% | [2] | [3] -8.64% | [4] 7.86% | [5] -2.92% | [6]

COC(=O)[C@H](Cc1ccc([N+](=O)[O-])cc1)NC(=O)c1cccc2ccccc12
inactive: [1] -4.16% | [2] | [3] -4.67% | [4] | [5] -1.76% | [6]

C/C=C(/C)C(=O)OC1C(OC(C)=O)C23C(O)OC4(CCC5C6(C)CCC(OC7OC(C(=O)O)C(O)C(OC8OC(CO)C(O)C(O)C8OC8OC(C)C(O)C(O)C8OC8OCC(O)C(O)C8O)C7OC7OC(CO)C(O)C(O)C7O)C(C)(C)C6CCC5(C)C4(C)CC2OC(C)=O)C3CC1(C)C (stereo unspecified)
inactive: [1] 1.39% | [2] | [3] 1.22% | [4] 4.58% | [5] -12.1% | [6] inactive [at 9.27 µM]

O=C1C[C@@]2(C(=O)N1)C(=O)N(Cc1ccc(Br)cc1F)C(=O)c1cccn12
inactive: [1] -0.124% | [2] | [3] -21% | [4] 1.61% | [5] 1.31% | [6]

C/C=C(/C)C(=O)OC1C2OC2C2(CO2)C2C3OC(=O)C(C)C3CCC12C (stereo unspecified)
inactive: [1] -1.71% | [2] | [3] 3.73% | [4] 9.88% | [5] -1.74% | [6]

CC(O)C1NC(=O)C2CCCN2C1=O (stereo unspecified)
inactive: [1] 3.11% | [2] | [3] -1.16% | [4] | [5] -1.84% | [6] inactive [at 92 µM]

c1ccc2c(Nc3nnc(-c4ccncc4)s3)cccc2c1
inactive: [1] 3.08% | [2] | [3] -11.3% | [4] 9.81% | [5] -0.252% | [6]

COc1cc(C(CO)CO[C@@H]2O[C@H](CO)[C@@H](O)[C@H](O)[C@H]2O)ccc1O (stereo partly specified)
inactive: [1] -15.6% | [2] | [3] -35.5% | [4] 5.97% | [5] -7.99% | [6]

CC1(C)OC(=O)CC(O)C2(C)C1CC(=O)C1(C)C2C(O)CC2(C)C(c3ccoc3)OC(=O)C3OC321 (stereo unspecified)
inactive: [1] -14.5% | [2] | [3] -9.13% | [4] | [5] -11.7% | [6] inactive [at 17.4 µM]

O=C(/C=C/c1ccc(O)cc1)OC[C@H]1O[C@H](O[C@@]2(CO)O[C@@H](CO)[C@H](O)[C@H]2O)[C@H](O)[C@@H](O)[C@@H]1O
inactive: [1] | [2] | [3] 1.8% | [4] | [5] -0.438% | [6] inactive [at 17.4 µM]

C=C1CCc2occ(C)c2[C@H]2[C@H]1[C@@]13O[C@@]1(C[C@@H](C)[C@H]3OC(C)=O)[C@H]1O[C@@]21C
inactive: [1] 2.94% | [2] | [3] -22% | [4] | [5] -1.13% | [6]

O=C(O)CC1(O)C(=O)Nc2ccccc21 (stereo unspecified)
inactive: [1] | [2] | [3] -2.76% | [4] 6.03% | [5] 3.37% | [6] inactive [at 92 µM]

COC(=O)CCC1(C)C(C(C)(C)O)C(O)CC2(C)Oc3c(C)c4c(c(OC)c3CC21)C(=O)OC4 (stereo unspecified)
inactive: [1] -9.47% | [2] | [3] -0.542% | [4] 5% | [5] -1.25% | [6] inactive [at 17.4 µM]

CN(C)C(=O)C(O)C(Cc1ccccc1)NC(=O)c1cc2cc(Cl)ccc2[nH]1 (stereo unspecified)
inactive: [1] | [2] | [3] -1.1% | [4] 5.45% | [5] -2.44% | [6]

C[C@]12CC/C(=N\OCC(=O)O)C=C1CC[C@@H]1[C@@H]2[C@@H](O)C[C@@]2(C)[C@H]1CC[C@]2(O)C(=O)CO
inactive: [1] -6.4% | [2] | [3] 2.89% | [4] | [5] -9.49% | [6]

COc1ccc2c(c1)N1C(=O)C[C@@]34C=CC[N@+]5([O-])CC[C@H]2[C@H](CC3)[C@@]145
inactive: [1] 0.465% | [2] | [3] 0.691% | [4] | [5] -2.66% | [6]

C=C(CCO)C(=O)OCC1OCC(OC(=O)C(=C)CCO[C@@H]2O[C@H](COC(=O)C(=C)CCO[C@@H]3O[C@H](CO)[C@@H](O)[C@H](O)[C@H]3O)[C@@H](O)[C@H](O)[C@H]2O)C(O)C1O (stereo partly specified)
inactive: [1] 0.815% | [2] | [3] -17.9% | [4] 0.844% | [5] 3.62% | [6] inactive [at 17.4 µM]

CC(=O)OC1CCC2(C)C(CCC3(C)C2CC=C2C4CC(C)(C)CCC4(C)CCC23C)C1(C)C(=O)O (stereo unspecified)
inactive: [1] -8.32% | [2] | [3] -5.03% | [4] 3% | [5] 3.68% | [6] inactive [at 17.4 µM]

COC(=O)C1C(O)CCC2CN3CCc4c([nH]c5ccccc45)C3CC21 (stereo unspecified)
inactive: [1] 2.68% | [2] | [3] -7.68% | [4] 9.41% | [5] -7.25% | [6]
